Laboratory results: PubChem BioAssay AID504329 (Southern Research Specialized Biocontainment Screening …, 2011)
Hit rate of the full screen: of about 340,000 compounds, about 1,000 (0.29%) were called active. A selection follows. Measured potencies and affinities stand elsewhere. A number with no mark means an inactive call. Rule as the data show it: inconclusive = inhibition above about 27% without an active follow-up result; inactive = below that.

Assay: H1N1 influenza NS1A inhibitors, functional cell based assay (AID 504329)
Conditions: percent inhibition, at 12.5 µM, active compounds read high

| SMILES | inhibition |
| --- | --- |
| CCc1nnc(NC(=O)COC(=O)c2cc(OC)cc(OC)c2)s1 | 1.22% |
| CCc1ccc(NC(=O)C2CCN(c3ncnc4c3nc3n4CCCCC3)CC2)cc1 | -5.69% |
| CCOc1ccc2oc(C(=O)N(Cc3nnc(-c4ccccc4Cl)o3)C3CC3)c(C)c2c1 | -5.39% |
| CC(C)c1ccc(CNC(=O)CSCC(=O)Nc2ccc3ccccc3c2)cc1 | 1.48% |
| CCc1nn(CC(=O)NC2CCN(Cc3ccccc3)CC2)c(=O)c2cc3cc(F)ccc3n12 | 0.23% |
| Cc1cc(C)c(NC(=O)CS(=O)CC(=O)Nc2ccc(-n3cnnn3)c(C)c2)c(C)c1 (centres undefined) | -3.45% |
| C/C(=C/c1ccccc1)C(=O)N1CCN(c2ccc(F)cc2)CC1 | -28.5% |
| c1ccc(Nc2ccc(Nc3ccccc3)cc2)cc1 | 26.8% |
| c1ccc(Nc2ccccc2)cc1 | -1.53% |
| CC(C)c1nc(SCC(=O)N2CCCCCC2)c2c(=O)n(C)c(=O)n(C)c2n1 | -2.22% |
| COc1ccccc1C(CCNCc1ccccc1)c1ccc(OC(C)C)cc1 (centres undefined) | 11.1% |
| COc1ccc(CNCCC(c2ccc(OC(C)C)cc2)C(C)C)cc1OC (centres undefined) | 5.92% |
| COc1ccc(C(CCNCc2ccc(N(C)C)cc2)c2ccccc2)cc1 (centres undefined) | 25.2% |
| COc1ccc(C(CCNCc2ccc(OC(C)C)cc2)c2ccccc2OC)cc1 (centres undefined) | 3.25% |
| COc1ccc(CNCCC(c2ccc(OC(C)C)cc2)c2ccccc2OC)cc1 (centres undefined) | 13.4% |
| COc1ccc(CNCCC(c2ccc(OC)cc2)c2ccccc2OC)cc1 (centres undefined) | -0.73% |
| O=C(CCc1c[nH]c2ccccc12)NCc1cccc(Cl)c1 | 15.9% |
| Cc1cc(=O)oc2cc(OCC(=O)Nc3c(C)n(C)n(-c4ccccc4)c3=O)c(Cl)cc12 | -7.09% |
| Cc1cc(=O)oc2cc(OCC(=O)N(C)C3CCS(=O)(=O)C3)c(Cl)cc12 (centres undefined) | -3.85% |
| CN(C)/C=C1/C(=O)NC(=O)N(CCNc2ncc(C(F)(F)F)cc2Cl)C1=O | -1.37% |
| CN(C)C(=O)CCc1ccc2c3c([nH]c2c1)[C@]1(C)[C@@H](C(=O)N2CCCCC2)C[C@H](CC(=O)NCCN2CCOCC2)C(=O)N1CC3 | 8.89% |
| S=C(NCc1cccs1)NCC1CCCO1 (centres undefined) | -5.35% |
| Cc1ccc(S(=O)(=O)N(C)CCCC(=O)Nc2cccc3ccccc23)cc1 | 2.47% |
| Cc1ccc(S(=O)(=O)N(C)CCCC(=O)Nc2ccc(C)cc2C)cc1 | -2.08% |
